The list is not random: actives were taken first. Their share in the collection is about 19%.
TDP1 cell noCPT: qHTS for Inhibitors of human tyrosyl-DNA phosphodiesterase 1 (TDP1): qHTS in cells in absence of CPT | DT40 Tdp1-/- hTDP1 cells, no CPT, ATP luminescence, 48 h | AID 686978, 2013 | 420,000 tested, 15% active | Potency, µM (highest dose often 46.2 µM), for inactives: at the highest dose activity change, negative = growth inhibition, actives largely listed as inhibitors; also: potency is read from the fitted curve at half-maximal effect; nearly all actives have a fitted effect of over 55% in size
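No-CPT arm: Tdp1-/-;hTDP1 DT40 cells (400/well) plus compounds, incubated ≥48 hr at 37 °C. Readout CellTiter-Glo luminescence.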
HT1080-NT tox: kills 2HG-producing HT-1080-NT fibrosarcoma cells. HT-1080-NT fibrosarcoma viability, CellTiter-Glo ATP luminescence, 48 h. Potency, µM (series often up to 46.1 µM), inactives show at the highest dose activity, negative = less viability, actives largely listed as cytotoxic. 360,000 tested, 1.6% active. AID 686970;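 also: NT is the 2HG producing partner of a matched IDH1 knockdown line; potency is read from the fitted curve at half-maximal effect; 0% = DMSO-treated cells and -100% = media-only wells without cells; nearly all actives have a fitted effect of over 55% in size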
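HT-1080-NT; 750 cells/well; 5% FBS RPMI; 48 h compound, 37 degrees C; CellTiter-Glo luminescence; curve fitting and curve-class assignment.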
DT40 TDP1 CPT: growth inhibition of DT40 Tdp1-/-;hTDP1 cells with camptothecin (screen for TDP1 inhibitors). 420,000 tested, 12% active. chicken DT40 Tdp1-/-;hTDP1 cells + 20 nM CPT, ATP luminescence, 48 h. Potency, µM (highest dose often 46.2 µM), for inactives: at the highest dose activity change, negative = growth inhibition, usual class: inhibitors. AID 686979; also: potency is read from the fitted curve at half-maximal effect; nearly all actives have a fitted effect of over 55% in size
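Chicken DT40 Tdp1-/- cells stably complemented with human TDP1 were seeded at 400 cells/well in medium containing 20 nM camptothecin, exposed to pin-transferred compounds, and grown at 37 °C for at least 48 hr. Viability was read as ATP luminescence.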
HT1080 IDH1KD tx: kills HT-1080 cells with IDH1 knockdown | 360,000 tested, 2% active | AID 686971 | HT-1080 IDH1 knockdown viability, ATP luminescence, 48 h | Potency, µM (top dose mostly 46.1 µM), for the others: at the highest dose activity, negative = toxicity, most hits filed as cytotoxic;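 also: potency is read from the fitted curve at half-maximal effect; 0% = DMSO wells and -100% = cell-free medium wells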
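In this qHTS, HT-1080 cells depleted of IDH1 are exposed for 48 h at 37 °C to compound titrations. Toxicity is scored from CellTiter-Glo luminescence, with DMSO as full viability and medium alone as none.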
IL1B secr inh: inhibitors of inflammasome signaling (IL-1 beta secretion); THP-1 LPS/ATP IL-1B secretion, AlphaLISA, 16 h; hits give low values; activity change, % at 57.5 µM; 360,000 tested, 4.7% active; AID 743279; in the data active = activity change below about -50%; inconclusive = mostly about -30% to -49%
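THP-1 cells pretreated 1 hr with compounds (up to 57.5 uM final), then stimulated with LPS (250 ng/mL final) plus ATP (1.25 mM final); secreted IL-1B measured by AlphaLISA after 16 hr, decreased signal indicating inhibition.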
* = called active by the depositor; ? = inconclusive; nt = not tested or not shown. Unless noted, calls follow the shape of the dose curve; as a rule, active = well fitted curve in the direction sought with a large enough effect; inconclusive = small, poorly fitted or top-dose-only effect, or another doubt; inactive = no such curve, though single readings can be large; an effect the other way counts as inactive or inconclusive. Unless noted, % is scaled to controls: 0 for no effect and ±100 for the full control effect.

SMILES	TDP1 cell noCPT	HT1080-NT tox	DT40 TDP1 CPT	HT1080 IDH1KD tx	IL1B secr inh
Cc1ccc(C)c(N2CCN(C(=O)c3cc4c(=O)n(Cc5ccco5)ccc4nc3C)CC2)c1	16µM*	nt	?	nt	nt
CCC(CO)Nc1nc2ccc(Cl)cc2c2ccccc12 (stereo not drawn)	?	?	?	18µM*	-79*
COC(=O)CCCC1=CC2=C(c3ccccc3)C(=O)C(C)(OC(=O)C3CCCC3)C(=O)C2=CN1Cc1ccco1 (stereo not drawn)	?	2%	-3%	3%	-10
Cc1ccc(C(=O)CSc2nnc(COc3cccc4cccnc34)o2)cc1	23µM*	?	10µM*	?	?
Cc1ccc(-n2nnc3c(=O)n(CC(=O)NCc4ccco4)cnc32)cc1	?	0%	?	-10%	4
Cc1ccccc1OCCn1cc(C(=S)N2CCN(C)CC2)c2ccccc21	15µM*	-10%	?	-11%	?
COc1cc(OC)c2c(-c3ccccc3)cc(=O)oc2c1C(CC(=O)N1CCOCC1)c1ccc(N(C)C)cc1 (stereo not drawn)	?	0%	?	-7%	4
COc1cc(/C=C(\C#N)c2ccccn2)cc(OC)c1O	?	-8%	9.2µM*	-18%	21
CC(Oc1ccccc1)C(=O)Nc1ccccc1C(=O)OCc1cc(=O)n2nc(C3CC3)sc2n1 (stereo not drawn)	7.3µM*	nt	3.7µM*	nt	nt
S=C(c1ccc(-c2ccccc2Cl)o1)N1CCCCC1	16µM*	-3%	?	-6%	-10
COc1ccc(NCc2cccn2-c2nnc(N3CCOCC3)s2)c(OC)c1	-22%	nt	-26%	nt	nt
CCOc1ncccc1C(=O)Nc1cc(S(=O)(=O)N2CCCCC2)ccc1OC	?	-1%	9%	-15%	20
O=C1N=C(N2CCN(c3ccccc3)CC2)SC1Cc1ccccc1 (stereo not drawn)	?	-1%	?	-4%	4
Cc1ccc(CN2C(=O)c3ccccc3NC2c2cc(Br)ccc2O)cc1 (stereo not drawn)	?	?	-14%	?	?
COc1ccc(OC(=O)c2cnn(-c3ccccc3)c2C)cc1	-24%	-3%	-29%	-2%	-4
Cc1c(-c2cc(C(=O)O)c3ccccc3n2)cnn1C	17%	28%	2%	-1%	28
Cc1cccc(NC(=O)NC(C)CCc2ccccc2)c1 (stereo not drawn)	-17%	1%	-18%	-7%	-57*
CCOc1ccc(NC(=O)N[C@@H](CCSC)C(=O)OC)cc1	-7%	-1%	-6%	7%	-12
O=C(CNC(=O)c1ccco1)OCC(=O)c1ccc(Cl)cc1	4%	-2%	7%	5%	23
COc1cc(C(C(=O)NC2CCCCC2)N(C(=O)Cc2c[nH]c3ccccc23)c2ccc(C)cc2)cc(OC)c1OC (stereo not drawn)	26µM*	-4%	23µM*	-11%	-16
CC(=O)c1ccc(N2CCN(C(=O)CCS(=O)(=O)c3ccc4c(c3)CCN4C(C)=O)CC2)cc1	?	1%	21µM*	-1%	3
COC(=O)c1scc(-c2ccccc2)c1S(=O)(=O)Nc1cccc(C)c1C	26µM*	nt	?	nt	nt
CCn1c(C(=O)N2CCC(C(=O)NCCCSC3CCCCC3)CC2)cc2sccc21	18µM*	-12%	?	-4%	2
O=C(NCCCN1CCOCC1)c1ccc(CNS(=O)(=O)c2ccc(F)cc2)cc1	-30%	3%	-22%	2%	9
COc1cccc(/C=N/NC(=O)CNC(=O)COc2cccc(C)c2)c1O	18µM*	?	7.3µM*	23µM*	229
SMILES	TDP1 cell noCPT	HT1080-NT tox	DT40 TDP1 CPT	HT1080 IDH1KD tx	IL1B secr inh
CC(=O)N1CCCc2cc(S(=O)(=O)N3CCCC(C(=O)Nc4cc(C)ccc4C)C3)ccc21 (stereo not drawn)	-29%	-1%	?	-15%	14
COc1ccc(NC(=O)Nc2nnc(-c3ccncc3)s2)cc1	23µM*	-3%	23µM*	-3%	-90*
O=[N+]([O-])c1cccc(-c2ccc(/C=N/NC(=S)Nc3cccc(F)c3)o2)c1	18µM*	?	0%	-29%	0
COc1ccc(-c2nc3nc(N)nn3cc2C)cc1F	0%	-5%	-19%	-15%	0
COc1ccc(NC(=O)CSC2=Nc3ccccc3C3=NC(CC(=O)NCc4ccc5c(c4)OCO5)C(=O)N23)cc1 (stereo not drawn)	-8%	nt	-23%	nt	nt
CN(CC(=O)Nc1ccc(N2CCOCC2)cc1)Cc1cc(=O)n2ccsc2n1	?	-11%	18µM*	7%	45
CCOC(=O)NC(NC(=S)Nc1ccc(OC)cc1)C(Cl)(Cl)Cl (stereo not drawn)	-2%	1%	0%	-4%	-16
CCN(C(=O)c1cc2c(=O)[nH]c3ccc(C)cc3c2s1)c1ccc(OC)cc1	9.2µM*	-3%	29µM*	-1%	-10
O=S(=O)(/N=C(/Nc1ccccn1)c1ccccc1)c1ccccc1	-15%	4%	5%	-4%	9
COc1ccc(-c2nc3cc(C(C)C)ccc3o2)cc1NC(=O)c1ccc(C)c(Cl)c1	18µM*	nt	21µM*	nt	nt
COc1ccccc1Cc1c(C2CCCCC2)nc2ccc(Br)cn12	6.5µM*	?	8.2µM*	?	0
COc1ccccc1CN1C(=O)C(Cc2ccccc2)ON=C1c1ncccc1C (stereo not drawn)	?	-20%	?	-4%	0
Cc1cc(NC(=O)c2ccc(S(=O)(=O)N3CCCC3)cc2)nc2c1c(=O)oc1ccccc12	10µM*	3%	7.3µM*	4%	2
O=C(CCc1ccccc1)N=C1SC2CS(=O)(=O)CC2N1Cc1ccc(F)cc1 (stereo not drawn)	-14%	2%	?	-3%	-6
COc1ccc(CNC(=O)COC(=O)CN2C(=O)C(C)Oc3ccc(C)cc32)cc1 (stereo not drawn)	-16%	0%	9%	-5%	10
CCN(CC)CCn1c(=S)[nH]c2cc(C(=O)NCCc3ccc(OC)c(OC)c3)ccc2c1=O	-1%	3%	-10%	3%	?
Nc1ccc2ncccc2c1N	?	1%	?	-6%	0
COc1ccccc1CN1C[C@@H]2C[C@@H](c3ccc(C)cc3)N3CCC[C@@]23C1=O	?	-8%	-23%	-17%	-28
O=C(Nc1ccccc1Cl)c1cc2ccccc2o/c1=N\O	10µM*	-9%	?	2%	4
CCN(CC)c1ccc(C2C(C(=O)OC(C)C)C(=O)CC(C)(O)C2C(=O)OC(C)C)cc1 (stereo not drawn)	13µM*	-3%	15µM*	-2%	-10
CN(C)CCCN(C(=O)/C=C/c1cccs1)c1nc2c(F)cccc2s1	21µM*	?	21µM*	?	-105*

Screening results from PubChem BioAssay.
